# Data published in PubChem BioAssay (Tox21).
# Unmarked numbers belong to inactive results. Inconclusive results are not listed. A call without a number means that no potency is given here. Calls of active or inactive are those of the source. Unless noted, calls come from the whole dose curve.
# Legend:
# [1] = qHTS assay to identify small molecule antagonists of the sonic hedgehog signaling (Shh) pathway (AID 1259369); note: nearly all actives have a fitted effect of over 45% in size; note: potency is the fitted concentration of half-maximal effect
# Outline: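 Read-out is luminescence from a firefly luciferase gene controlled by the Gli1 response element, in 3T3Gli1-Luc cells pre-incubated 4hr then exposed to compounds and conditioned medium for 24hr.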
# [2] = target: Estrogen receptor beta (Homo sapiens) (UniProt Q92731); experiment: qHTS assay to identify small molecule antagonists of the estrogen receptor beta (ER-beta) signaling pathway (AID 1259378; active = well fitted inhibition curve with a large enough effect in the signal ratio in the repeat runs, not every such curve was filed as active; the % refers to the signal ratio)
# Chain of Estrogen receptor beta (Homo sapiens) (Q92731 whole entry, looked up): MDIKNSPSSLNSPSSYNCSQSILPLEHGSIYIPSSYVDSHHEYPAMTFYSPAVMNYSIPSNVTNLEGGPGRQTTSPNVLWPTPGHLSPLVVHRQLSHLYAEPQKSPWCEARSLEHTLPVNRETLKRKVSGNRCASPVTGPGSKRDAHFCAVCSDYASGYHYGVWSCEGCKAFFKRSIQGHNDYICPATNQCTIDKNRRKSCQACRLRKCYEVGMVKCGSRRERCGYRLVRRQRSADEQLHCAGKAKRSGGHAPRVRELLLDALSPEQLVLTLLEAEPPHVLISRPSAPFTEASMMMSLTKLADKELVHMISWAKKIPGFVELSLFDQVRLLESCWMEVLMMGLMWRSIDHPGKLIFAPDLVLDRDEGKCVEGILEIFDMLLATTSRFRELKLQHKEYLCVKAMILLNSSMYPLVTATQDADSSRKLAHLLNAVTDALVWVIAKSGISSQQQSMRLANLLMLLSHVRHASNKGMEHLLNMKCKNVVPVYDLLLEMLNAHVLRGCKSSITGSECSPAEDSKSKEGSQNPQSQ
# Outline: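 ER-beta-UAS-bla HEK293T cells in 2% charcoal-stripped FBS medium treated with compound plus 1nM final 17-beta-estradiol for 16 hr at 37C. Beta-lactamase reporter read by FRET substrate fluorescence after 2 hours at room temperature.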
# [3] = qHTS assay to identify small molecule agonists of the androgen receptor (AR) signaling pathway in the presence of an antagonist - cell viability counter screen (AID 1259379; active = well fitted curve in the direction sought with a large enough effect in the repeat runs; an effect the other way counts as inactive or inconclusive; note: nearly all actives have a fitted effect of over 25% in size; note: potency is the fitted concentration of half-maximal effect;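 for activity change, negative = cytotoxicity: MDA-kb2 human breast cancer cells carrying an MMTV luciferase reporter; series mostly up to about 92 µM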)
# Outline: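 Each compound was tested at 15 concentrations on MDA-kb2 cells in the presence of 3.0uM nilutamide. Viability was measured by CellTiter-Fluor fluorescence after a 16 hr incubation at 37C in a CO2-free atmosphere.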
# [4] = qHTS assay to identify small molecule agonists of the estrogen receptor beta (ER-beta) signaling pathway - cell viability counter screen (AID 1259380; active = well fitted curve in the direction sought with a large enough effect in the repeat runs; an effect the other way counts as inactive or inconclusive; note: nearly all actives have a fitted effect of over 30% in size; note: potency is the fitted concentration of half-maximal effect)
# Outline: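 Compounds dissolved in DMSO were pin-transferred onto ER-beta-UAS-bla HEK293T cells that had settled 6 hr, and exposure ran 16 hr at 37C. Following the reporter read, CellTiter-Glo luminescence after 30 min at room temperature indicated cytotoxicity.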
# [5] = qHTS assay to identify small molecule antagonists of the estrogen receptor beta (ER-beta) signaling pathway - cell viability counter screen (AID 1259382; active = well fitted curve in the direction sought with a large enough effect in the repeat runs; an effect the other way counts as inactive or inconclusive; note: series mostly up to about 92 µM; nearly all actives have a fitted effect of over 55% in size)
# Outline: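 CellTiter-Glo ATP luminescence measured after the LiveBLAzer read in the same wells; ER-beta-UAS-bla HEK293T cells, 16 hr compound treatment with 1nM 17-beta-estradiol agonist at 37C, 5% CO2.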
# [6] = qHTS assay to identify small molecule agonists of the estrogen receptor alpha (ER-alpha) signaling pathway in the presence of an antagonist - cell viability counter screen (AID 1259386; active = well fitted curve in the direction sought with a large enough effect in the repeat runs; an effect the other way counts as inactive or inconclusive;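 note: series mostly up to about 92 µM; cells exposed to compounds for 22 h at 37 °C before the viability read; nearly all actives have a fitted effect of over 30% in size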)
# Outline: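 Using estrogen-depleted VM7Luc4E2 cells, the 15-concentration compound series was applied together with 10.0nM ICI-182,780 and incubated 22hr at 37C/5% CO2. Cell viability was then scored by CellTiter-Fluor.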
# [7] = target: Progesterone receptor (Homo sapiens) (UniProt P06401); experiment: qHTS assay to identify small molecule agonists of the progesterone receptor (PR) signaling pathway (AID 1346784); note: nearly all actives have a fitted effect of over 30% in size
# Chain of Progesterone receptor (Homo sapiens) (P06401 whole entry, looked up): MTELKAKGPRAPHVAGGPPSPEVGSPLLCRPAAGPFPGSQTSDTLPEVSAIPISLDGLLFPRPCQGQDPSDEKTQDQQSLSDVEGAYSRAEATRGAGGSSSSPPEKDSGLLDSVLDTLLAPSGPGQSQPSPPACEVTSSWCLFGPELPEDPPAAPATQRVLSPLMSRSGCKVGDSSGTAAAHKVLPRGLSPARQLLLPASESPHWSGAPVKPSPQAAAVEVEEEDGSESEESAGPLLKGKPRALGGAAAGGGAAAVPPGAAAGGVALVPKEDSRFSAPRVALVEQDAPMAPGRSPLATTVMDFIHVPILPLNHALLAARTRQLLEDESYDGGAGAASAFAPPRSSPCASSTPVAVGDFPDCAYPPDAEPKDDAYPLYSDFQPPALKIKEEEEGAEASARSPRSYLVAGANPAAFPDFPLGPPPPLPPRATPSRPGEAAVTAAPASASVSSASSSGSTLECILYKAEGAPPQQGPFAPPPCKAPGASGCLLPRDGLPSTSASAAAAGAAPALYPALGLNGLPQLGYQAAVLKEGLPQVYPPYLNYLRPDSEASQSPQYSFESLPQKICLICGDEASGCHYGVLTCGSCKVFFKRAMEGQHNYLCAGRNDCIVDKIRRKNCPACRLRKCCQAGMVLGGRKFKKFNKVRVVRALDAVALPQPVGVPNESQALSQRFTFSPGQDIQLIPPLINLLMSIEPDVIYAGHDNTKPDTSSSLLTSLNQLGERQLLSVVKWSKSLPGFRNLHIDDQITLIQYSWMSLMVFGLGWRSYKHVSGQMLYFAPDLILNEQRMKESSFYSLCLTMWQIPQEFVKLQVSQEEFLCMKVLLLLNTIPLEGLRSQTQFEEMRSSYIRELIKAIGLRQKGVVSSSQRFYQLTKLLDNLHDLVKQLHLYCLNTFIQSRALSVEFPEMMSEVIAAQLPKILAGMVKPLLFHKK
# Outline: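 HEK 293T PR-UAS-bla reporter cells, 2% charcoal-stripped FBS; 6 hr settle at 37C/5% CO2, compound (DMSO) 16 hr, LiveBLAzer B/G FRET substrate 2 hr RT, fluorescence intensity read.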
# [8] = target: Progesterone receptor (Homo sapiens) (UniProt P06401); experiment: qHTS assay to identify small molecule antagonists of the progesterone receptor (PR) signaling pathway (AID 1346795; active = well fitted inhibition curve with a large enough effect in the signal ratio in the repeat runs, not every such curve was filed as active; the % refers to the signal ratio)
# Outline: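 Beta-lactamase reporter, HEK293T PR-UAS-bla line; 2% charcoal-stripped FBS; 6 hr pre-incubation, 37C/5% CO2. Compound + R5020 1 nM final, 16 hr. LiveBLAzer B/G FRET substrate, 2 hr RT; fluorescence intensity read.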
# [9] = qHTS assay to identify small molecule agonists of the progesterone receptor (PR) signaling pathway - cell viability counter screen (AID 1346799); note: nearly all actives have a fitted effect of over 45% in size; note: potency is the fitted concentration of half-maximal effect
# Outline: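 HEK293T PR-UAS-bla, 3,000 cells/well, 2% charcoal-stripped FBS; 6 h settle, compound 16 h at 37C/5% CO2; LiveBLAzer 2 h RT, then CellTiter-Glo 30 min RT, luminescence read.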
# [10] = qHTS assay to identify small molecule antagonists of the TGF-beta/Smad signaling pathway - cell viability counter screen (AID 1346824; active = well fitted curve in the direction sought with a large enough effect in the repeat runs; an effect the other way counts as inactive or inconclusive; note: nearly all actives have a fitted effect of over 50% in size)
# Outline: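 SBE-bla HEK 293T cells, incubated overnight, then compound plus 0.25 ng/mL TGF-beta1 (stock added) for 5 hr at 37 C. Viability was read in the same wells by CellTiter-Glo luminescence after 30 min at room temperature.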
# [11] = qHTS assay to identify small molecule agonists of the TGF-beta/Smad signaling pathway - cell viability counter screen (AID 1346829; active = well fitted curve in the direction sought with a large enough effect in the repeat runs; an effect the other way counts as inactive or inconclusive; note: top concentration of the series differs between compounds; nearly all actives have a fitted effect of over 45% in size)
# Outline: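 Cytotoxicity counter screen: CellTiter-Glo luminescence (30 min, room temperature) measured in the SBE-bla HEK 293T reporter wells after 5 hr compound treatment at 37 C and the 2 hr substrate step.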
# [12] = qHTS assay to identify small molecule agonists of the TGF-beta/Smad signaling pathway (AID 1346859; active = well fitted activation curve with a large enough effect in the signal ratio in the repeat runs, not every such curve was filed as active; the % refers to the signal ratio; note: series mostly up to about 77 µM)
# Outline: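 Read-out: fluorescence at 460 and 530 nm (405 nm excitation) after a 2 hr room-temperature incubation with beta-lactamase FRET substrate. SBE-bla HEK 293T cells had been treated with test compounds for 5 hr at 37 C.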
# [13] = target: Thyrotropin-releasing hormone receptor (Homo sapiens) (UniProt P34981); experiment: qHTS assay to identify small molecule antagonists of the thyrotropin-releasing hormone receptor (TRHR) signaling pathway (AID 1346877; active = well fitted inhibition curve with a large enough effect in the repeat runs, not every such curve was filed as active; note: series mostly up to about 51 µM)
# Chain of Thyrotropin-releasing hormone receptor (Homo sapiens) (P34981 whole entry, looked up): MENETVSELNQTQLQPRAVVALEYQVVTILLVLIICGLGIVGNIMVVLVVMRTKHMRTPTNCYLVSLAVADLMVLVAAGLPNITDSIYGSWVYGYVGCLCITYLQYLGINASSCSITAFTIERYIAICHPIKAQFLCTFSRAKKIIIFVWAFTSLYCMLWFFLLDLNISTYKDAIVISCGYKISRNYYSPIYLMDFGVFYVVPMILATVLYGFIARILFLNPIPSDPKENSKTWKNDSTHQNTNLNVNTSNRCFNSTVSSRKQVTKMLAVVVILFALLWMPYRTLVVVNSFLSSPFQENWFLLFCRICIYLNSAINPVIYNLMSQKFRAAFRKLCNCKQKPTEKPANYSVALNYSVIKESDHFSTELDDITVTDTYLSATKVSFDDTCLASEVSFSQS
# Outline: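 Calcium signal in dye-loaded TRHR/HEK293 cells; compounds added 5 min before TRH (1 nM final); fluorescence monitored 3 min at 1 s steps.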
# [14] = target: Thyrotropin-releasing hormone receptor (Homo sapiens) (UniProt P34981); experiment: qHTS assay to identify small molecule agonists of the thyrotropin-releasing hormone receptor (TRHR) signaling pathway (AID 1346891);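 note: HEK293 cells expressing TRHR with calcium dye readout; series mostly up to about 58 µM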
# Outline: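 HEK293/TRHR cells, 1500 per well, 18 h 37 °C; Ca dye 2 h 37 °C; pin-tool compound addition (agonist mode); kinetic fluorescence 3 min, 1 s reads; 15 concentrations, triplicate.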
# [15] = qHTS assay to identify small molecule agonists or antagonists of the thyroid stimulating hormone receptor (TSHR) signaling pathway - wild type cell line counter screen (AID 1259384)
# Outline: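 Wild-type Hek293 cells, 800/well, 18 h at 37C, then compound with Ro20-1724 for 30 min RT. cAMP by HTRF (cAMP-d2/anti-cAMP cryptate), 1 h RT, fluorescence read. 15 concentrations, triplicates.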
# [16] = target: Thyrotropin receptor (Homo sapiens) (UniProt P16473); experiment: qHTS assay to identify small molecule antagonists of the thyroid stimulating hormone receptor (TSHR) signaling pathway (AID 1259385); note: nearly all actives have a fitted effect of over 20% in size
# Chain of Thyrotropin receptor (Homo sapiens) (P16473 whole entry, looked up): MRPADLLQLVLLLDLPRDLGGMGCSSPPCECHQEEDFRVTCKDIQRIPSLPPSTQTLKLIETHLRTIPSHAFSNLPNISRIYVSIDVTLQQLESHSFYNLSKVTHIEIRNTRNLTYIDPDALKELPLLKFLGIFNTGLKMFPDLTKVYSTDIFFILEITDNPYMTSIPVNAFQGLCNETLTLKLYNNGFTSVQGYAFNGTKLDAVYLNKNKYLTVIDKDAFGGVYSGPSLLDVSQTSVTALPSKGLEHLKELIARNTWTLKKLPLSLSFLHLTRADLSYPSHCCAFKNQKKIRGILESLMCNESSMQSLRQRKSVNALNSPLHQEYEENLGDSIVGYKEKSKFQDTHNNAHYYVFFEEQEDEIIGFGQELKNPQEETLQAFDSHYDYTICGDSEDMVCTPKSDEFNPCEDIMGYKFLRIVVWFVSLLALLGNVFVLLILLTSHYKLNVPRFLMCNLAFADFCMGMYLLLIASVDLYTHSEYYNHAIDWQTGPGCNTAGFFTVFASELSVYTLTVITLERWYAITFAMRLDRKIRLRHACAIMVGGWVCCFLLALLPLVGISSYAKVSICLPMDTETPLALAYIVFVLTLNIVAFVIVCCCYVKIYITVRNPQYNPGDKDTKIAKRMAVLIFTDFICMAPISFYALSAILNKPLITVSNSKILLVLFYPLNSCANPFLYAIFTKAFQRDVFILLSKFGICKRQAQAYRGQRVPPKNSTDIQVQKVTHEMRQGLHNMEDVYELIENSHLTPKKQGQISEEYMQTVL
# Outline: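 TSHR-HEK293 cells (800/well) plated 18 h, then compounds with Ro20-1724 and TSH at 1.5 ng/mL final, 30 min at room temperature. cAMP quantified by HTRF (cAMP-d2/anti-cAMP-cryptate, 1 h); 15 concentrations in triplicate.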
# [17] = qHTS assay to identify small molecule antagonists of the progesterone receptor (PR) signaling pathway - cell viability counter screen (AID 1346798; active = well fitted curve in the direction sought with a large enough effect in the repeat runs; an effect the other way counts as inactive or inconclusive; note: series mostly up to about 92 µM; nearly all actives have a fitted effect of over 50% in size)
# Outline: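 Luminescence readout (CellTiter-Glo, 30 min, RT) of viability in PR-UAS-bla HEK293T cells exposed to compound and R5020 agonist for 16 hr at 37C, 5% CO2; run in the same wells as the beta-lactamase reporter read.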
# [18] = target: Estrogen receptor (Homo sapiens) (UniProt P03372); experiment: qHTS assay to identify small molecule agonists of the estrogen receptor alpha (ER-alpha) signaling pathway in the presence of an antagonist (AID 1259383); note: top concentration of the series differs between compounds; nearly all actives have a fitted effect of over 15% in size
# Chain of Estrogen receptor (Homo sapiens) (P03372 whole entry, looked up): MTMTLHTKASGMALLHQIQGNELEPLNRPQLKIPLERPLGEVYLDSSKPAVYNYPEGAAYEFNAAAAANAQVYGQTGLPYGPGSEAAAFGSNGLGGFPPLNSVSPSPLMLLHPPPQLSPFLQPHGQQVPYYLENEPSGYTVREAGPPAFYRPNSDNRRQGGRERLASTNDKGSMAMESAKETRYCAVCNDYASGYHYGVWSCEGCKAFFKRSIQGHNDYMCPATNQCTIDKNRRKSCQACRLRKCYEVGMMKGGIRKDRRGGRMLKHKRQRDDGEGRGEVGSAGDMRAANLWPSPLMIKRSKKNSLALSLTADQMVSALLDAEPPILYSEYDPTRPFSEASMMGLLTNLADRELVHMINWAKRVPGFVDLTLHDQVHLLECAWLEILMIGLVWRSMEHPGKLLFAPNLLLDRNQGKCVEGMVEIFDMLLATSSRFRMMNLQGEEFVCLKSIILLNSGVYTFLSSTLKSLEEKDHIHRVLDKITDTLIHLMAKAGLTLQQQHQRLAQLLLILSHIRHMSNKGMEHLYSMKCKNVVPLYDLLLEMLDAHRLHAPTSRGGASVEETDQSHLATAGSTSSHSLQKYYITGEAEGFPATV
# Outline: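 Luminescent ERE-luciferase reporter, VM7Luc4E2 cells (endogenous ER-alpha); 10.0nM ICI-182,780 final; 15-point compound titration; 22hr at 37C; ONE-Glo, 30min RT.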
# [19] = target: Androgen receptor (Homo sapiens) (UniProt P10275); experiment: qHTS assay to identify small molecule agonists of the androgen receptor (AR) signaling pathway in the presence of an antagonist (AID 1259381); note: nearly all actives have a fitted effect of over 15% in size
# Chain of Androgen receptor (Homo sapiens) (P10275 whole entry, looked up): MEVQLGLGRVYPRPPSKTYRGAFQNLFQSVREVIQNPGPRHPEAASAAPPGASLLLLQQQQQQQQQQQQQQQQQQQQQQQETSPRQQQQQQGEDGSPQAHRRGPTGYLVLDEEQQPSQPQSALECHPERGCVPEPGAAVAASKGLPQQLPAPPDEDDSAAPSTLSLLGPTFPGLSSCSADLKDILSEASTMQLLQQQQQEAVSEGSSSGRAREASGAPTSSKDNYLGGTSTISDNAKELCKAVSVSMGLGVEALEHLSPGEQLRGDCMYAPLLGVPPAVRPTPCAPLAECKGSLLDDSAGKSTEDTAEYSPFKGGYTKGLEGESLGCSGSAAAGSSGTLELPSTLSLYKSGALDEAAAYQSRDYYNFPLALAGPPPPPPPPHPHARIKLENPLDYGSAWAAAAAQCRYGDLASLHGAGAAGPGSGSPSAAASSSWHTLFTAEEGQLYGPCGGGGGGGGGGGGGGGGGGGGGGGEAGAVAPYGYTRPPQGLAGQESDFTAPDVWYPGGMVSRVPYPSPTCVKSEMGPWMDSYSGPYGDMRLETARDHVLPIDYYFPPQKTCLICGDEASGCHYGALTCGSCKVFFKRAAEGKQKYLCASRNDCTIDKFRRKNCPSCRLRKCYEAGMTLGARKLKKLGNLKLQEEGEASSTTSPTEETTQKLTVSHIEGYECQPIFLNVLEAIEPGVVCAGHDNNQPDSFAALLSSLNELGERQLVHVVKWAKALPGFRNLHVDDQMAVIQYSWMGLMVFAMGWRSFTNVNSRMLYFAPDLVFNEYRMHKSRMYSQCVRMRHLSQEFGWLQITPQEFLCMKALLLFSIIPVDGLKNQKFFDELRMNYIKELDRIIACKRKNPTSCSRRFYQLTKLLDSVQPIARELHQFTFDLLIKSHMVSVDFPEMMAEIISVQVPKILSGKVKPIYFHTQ
# Outline: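 Plated MDA-kb2 cells (3,000/well) were pre-incubated 5hr, given nilutamide (3.0uM final) or buffer, then dosed with compounds in DMSO at 15 concentrations. Luciferase activity was quantified by luminescence after 16hr at 37C.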
structure (smiles),measurement,setting,value
CCCCCCCCCCCCCCCCCBr,"activity change, negative = inhibition",[1],-0.552% [at 19 µM]
same,"activity, negative = inhibition",[2],11.4% [at 19 µM]
same,"activity change, negative = cytotoxicity",[3],4.41% [at 19 µM]
same,"activity change, negative = cytotoxicity",[4],-0.948% [at 19 µM]
same,"activity change, negative = cytotoxicity",[5],-6.31% [at 19 µM]
same,"activity change, negative = cytotoxicity",[6],0.889% [at 19 µM]
same,activation,[7],-0.0997% [at 19 µM]
same,"activity change, negative = inhibition",[8],0.192% [at 18.9 µM]
same,"activity change, negative = cytotoxicity",[9],10.6% [at 19 µM]
same,"viability change, negative = cytotoxic",[10],1.56% [at 15.8 µM]
same,"activity change, negative = cytotoxicity",[11],0.567% [at 15.8 µM]
same,activation,[12],2.19% [at 15.8 µM]
same,"activity, negative = inhibition",[13],-2.78% [at 10.5 µM]
same,activation,[14],-0.232% [at 11.8 µM]
Cc1c(Cn2ccnc2)c2ccccc2n1CCC(=O)O,Potency,[1],inactive
same,Potency,[2],inactive
same,Potency,[3],inactive
same,Potency,[4],inactive
same,Potency,[5],inactive
same,Potency,[15],inactive
same,Potency,[16],inactive
same,Potency,[6],inactive
same,outcome,[7],inactive
same,Potency,[8],inactive
same,Potency,[17],inactive
same,Potency,[9],inactive
same,Potency,[10],inactive
same,Potency,[11],inactive
same,outcome,[12],inactive
OCCC1CCCCN1 (centres undefined),Potency,[1],inactive
same,Potency,[2],inactive
same,Potency,[3],inactive
same,Potency,[5],inactive
same,Potency,[18],inactive
same,Potency,[15],inactive
same,Potency,[16],inactive
same,Potency,[6],inactive
same,outcome,[7],inactive
same,Potency,[8],inactive
same,Potency,[9],inactive
same,Potency,[10],inactive
same,Potency,[11],inactive
same,outcome,[12],inactive
O=C(NS(=O)(=O)/C=C/c1cccs1)c1ccc(F)cc1Br,Potency,[1],inactive
same,Potency,[3],inactive
same,Potency,[4],inactive
same,Potency,[19],inactive
same,Potency,[18],inactive
same,Potency,[6],inactive
same,Potency,[8],inactive
same,Potency,[17],inactive
same,Potency,[9],inactive
same,Potency,[10],inactive
same,Potency,[11],inactive
same,outcome,[12],inactive
same,outcome,[13],inactive
same,Potency,[14],inactive
CCOc1cc(OCC)c(C(=O)CCC(=O)O)cc1OCC,Potency,[1],inactive
same,Potency,[2],inactive
same,Potency,[3],inactive
same,Potency,[4],inactive
same,Potency,[5],inactive
same,Potency,[18],inactive
same,Potency,[6],inactive
same,outcome,[7],inactive
same,Potency,[8],inactive
same,Potency,[17],inactive
same,Potency,[9],inactive
same,Potency,[10],inactive
same,Potency,[11],inactive
same,outcome,[13],inactive
same,Potency,[14],inactive
O=C=NC1CCC(CC2CCC(N=C=O)CC2)CC1 (centres undefined),Potency,[1],43.3 µM (active)
same,Potency,[2],inactive
same,Potency,[3],30.6 µM (active)
same,Potency,[4],68.6 µM (active)
same,Potency,[15],inactive
same,Potency,[16],inactive
same,outcome,[7],inactive
same,Potency,[8],inactive
same,Potency,[9],8.63 µM (active)
same,Potency,[10],inactive
same,Potency,[11],inactive
same,outcome,[12],inactive
same,outcome,[13],inactive
same,Potency,[14],inactive
O=C(O)c1cn(C2CC2)c2cc(Cl)c(F)cc2c1=O,Potency,[1],inactive
same,Potency,[3],inactive
same,Potency,[4],inactive
same,Potency,[19],inactive
same,Potency,[18],inactive
same,Potency,[15],inactive
same,Potency,[16],inactive
same,Potency,[6],inactive
same,Potency,[8],inactive
same,Potency,[17],inactive
same,Potency,[9],inactive
same,Potency,[10],inactive
same,Potency,[11],inactive
same,outcome,[13],inactive
same,Potency,[14],inactive
Nc1nc(N)c2nc(CNc3ccc(C(=O)N[C@@H](CCC(=O)O)C(=O)O)cc3)cnc2n1,Potency,[1],inactive
same,Potency,[2],inactive
same,Potency,[3],inactive
same,Potency,[4],inactive
same,Potency,[5],inactive
same,Potency,[18],inactive
same,Potency,[15],inactive
same,Potency,[16],inactive
same,Potency,[6],inactive
same,Potency,[17],inactive
same,Potency,[9],inactive
same,outcome,[13],inactive
same,Potency,[14],inactive
CCN(CC)CCOC(=O)C1(c2ccccc2)CCCC1,Potency,[1],inactive
same,Potency,[2],inactive
same,Potency,[3],inactive
same,Potency,[4],inactive
same,Potency,[19],inactive
same,Potency,[5],inactive
same,Potency,[18],inactive
same,Potency,[15],inactive
same,Potency,[16],inactive
same,Potency,[6],inactive
same,outcome,[7],inactive
same,Potency,[8],inactive
same,Potency,[9],inactive
same,Potency,[10],inactive
same,Potency,[11],inactive
same,outcome,[12],inactive
same,outcome,[13],inactive
same,Potency,[14],inactive
C=C(C)C(=O)OCCOc1ccccc1,Potency,[1],43.3 µM (active)
same,Potency,[3],inactive
same,Potency,[4],inactive
same,Potency,[19],inactive
same,Potency,[5],inactive
same,Potency,[18],inactive
same,Potency,[15],inactive
same,Potency,[16],inactive
same,Potency,[6],inactive
same,outcome,[7],inactive
same,Potency,[8],inactive
same,Potency,[9],inactive
same,Potency,[10],inactive
same,Potency,[11],inactive
same,outcome,[12],inactive
same,outcome,[13],inactive
same,Potency,[14],inactive
